Screening data deposited in PubChem by several laboratories.
aSyn 5UTR inh = MLPCN primary screen, SNCA 5' untranslated region | inhibition, % (tested at 7.5 µM) | actives 0.82% (n = 300,000) | AID 1813 | alpha-synuclein 5'UTR reporter, inhibitor activity; in the data active = inhibition above about 60%;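 note: H4 neuroglioblastoma cells stably carrying SNCA 5'UTR luciferase fusion; 0% = DMSO wells and 100% = positive control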
BaF3 parental = counter-screen for JAK2V617F inhibitors: parental Ba/F3 viability inhibitors. AID 1486. CellTiter-Glo ATP luminescence. actives 1.1% (n = 220,000). inhibition, % at 5.6 µM;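 active = inhibition above a per-campaign cutoff, the mean inhibition of all tested compounds plus 3 SD, cut at about 27% in these data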;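 note: 0% = DMSO wells and 100% = JAK Inhibitor I control wells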
APP 5UTR inh = APP translation inhibition | SH-SY5Y APP 5'UTR-luciferase reporter, luminescence | inhibition, % at 2 µM | actives 0.82% (n = 190,000);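 active = inhibition above a set limit, derived from the sample mean plus 3 SD, cut at about 45% in these data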
KLF5 inh = kruppel-like factor 5 inhibition; DLD-1 KLF5 promoter-luciferase reporter, luminescence; inhibition, % at 5 µM; AID 1700; actives 0.23% (n = 290,000);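 active = inhibition above a per-plate limit of that plate's mean compound inhibition plus 3 SD, cut at about 60% in these data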;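 note: 0% = DMSO wells and 100% = LY294002 at 200 µM; higher means less KLF5 promoter-driven luciferase light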
IEC-6 tox = kills IEC-6 intestinal cells in KLF5 counter-screen | IEC-6 cytotoxicity, luminescence viability | inhibition, % at 5 µM | actives 0.78% (n = 290,000);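 note: 0% = plate median of test compound wells and 100% = cytotoxic reference compound wells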
Ba/F3 V617F tox = lowers viability of Ba/F3 cells expressing EpoR and JAK2V617F; actives 1.1% (n = 220,000); ATP luminescence; AID 1446; inhibition, % at 5.6 µM;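 active = inhibition above the campaign mean plus 3 SD over all tested compounds, cut at about 24% in these data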;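 note: cytokine-independent growth of Ba/F3 cells driven by EpoR plus mutant JAK2; 0% = DMSO-treated cells and 100% = JAK inhibitor I control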
IEC-6 cytotox cf = IEC-6 cytotoxicity, confirmation assay. IEC-6 rat intestinal epithelial viability, luminescence. inhibition, % at 5 µM. actives 63% (n = 1,900). shares compounds with IEC-6 tox;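 note: 0% = vehicle and 100% = reference cytotoxic drug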
Numbers without * were called inactive; nt = no result shown. The list is not random: actives were taken first. Their share in the collection is about 2.1%. Cut-off read from the data, not from the text of the source, unless noted: active = inhibition above about 22%; inactive = the rest.

SMILES	aSyn 5UTR inh	BaF3 parental	APP 5UTR inh	KLF5 inh	IEC-6 tox	Ba/F3 V617F tox	IEC-6 cytotox cf
Cc1nc2scc(C)n2c(=O)c1S(=O)(=O)NCc1ccc(F)cc1	2.7	nt	nt	-3.6	-8.5	nt	nt
O=C(Cn1c2[n+](c3ccc(C(F)(F)F)cc31)CCCCC2)Nc1ccccc1	7.7	7.3	-1.5	-0.1	2.5	1.4	nt
C/C(=N\NC(=O)c1nnn(-c2nonc2N)c1CN(C)c1ccccc1)c1ccc(O)cc1	18.3	nt	nt	-24.4	-9.3	nt	nt
CN(C)c1ccc(-c2nn3c(-c4ccccc4Cl)nnc3s2)cc1	82.3*	12.5	90.5*	23.4	35.3*	8.6	56.9*
COc1ccc(OCCCC(=O)NNC(=O)c2ccncc2)cc1	7.2	nt	nt	nt	nt	nt	nt
COc1cc2ncnc(NCc3cc(F)ccc3F)c2cc1OC	15.0	nt	nt	3.8	37.1*	nt	21.3
O=C(Nc1ccc(N2CCCC2)c(Cl)c1)c1ccc([N+](=O)[O-])o1	nt	-0.5	78.5*	-4.7	70.9*	74.8*	36.4*
Cc1c(C(=O)N2CCOCC2)[nH]c2c1C(=O)CC(c1ccccc1Cl)C2 (centres undefined)	4.1	83.7*	85.0*	60.8	59.7*	85.0*	48.0*
COc1cc2ncnc(NCc3cccc(Cl)c3)c2cc1OC	16.9	2.0	9.5	7.0	33.3*	1.2	36.8*
CN1CC(=O)N2C(c3cccc([N+](=O)[O-])c3)c3[nH]c4ccccc4c3C[C@H]2C1=O (some centres undefined)	17.1	nt	nt	32.4	34.1*	nt	14.1
Cc1cccc(NS(=O)(=O)c2ccc3c(c2)NC(=O)CO3)c1C	-6.5	nt	nt	-6.2	1.9	nt	nt
COc1cccc(-n2ccn(CC(=O)NCCc3ccccc3)c(=O)c2=O)c1	11.3	nt	nt	-21.5	-3.2	nt	nt
COc1ccc(S(=O)(=O)NCC2CCCN(C(=O)CCSC)C2)cc1 (centres undefined)	-10.3	nt	nt	-10.0	-5.3	nt	nt
N#CC1=C(N)Oc2cc(O)ccc2C1c1ccc(Br)s1 (centres undefined)	0.6	nt	nt	-33.1	-5.0	nt	nt
Cc1c(C)n(Cc2ccccc2)c2ccc(C(=O)OCCN(C)C)cc12	6.4	11.4	-5.8	-9.0	-4.4	-0.7	nt
COc1ccc(C(NC(C)=O)c2cc(Cl)c3cccnc3c2O)cc1 (centres undefined)	75.9*	nt	nt	75.3*	54.0*	nt	56.3*
Cn1cc(C(=O)NCc2ccc(Cl)cc2)c(=O)c2cc(S(=O)(=O)N3CCOCC3)ccc21	8.6	nt	nt	-19.3	2.2	nt	nt
Cc1ccc(S(=O)(=O)c2nc(-c3ccccc3Cl)oc2N(C)C)cc1	14.2	nt	nt	5.7	24.4*	nt	16.3
COCc1c(CCl)cnc(C)c1O	1.3	-3.4	9.4	-8.1	-0.9	-7.7	nt
O=C(CN1CCN(C(=O)C2CCCO2)CC1)Nc1ccc(Cl)cc1 (centres undefined)	8.1	nt	nt	-6.4	-10.0	nt	nt
Cc1nc(-c2ccc(F)cc2)c(CC(=O)N(C)CC(=O)Nc2ccc(F)cc2)s1	2.8	nt	nt	nt	nt	nt	nt
COc1ccc(F)cc1Cn1nc(C(=O)O)c2ccccc2c1=O	6.1	nt	nt	-0.4	36.4*	nt	21.3
NC1=C(Br)C(=O)c2ccccc2C1=O	65.4*	-0.9	nt	-16.6	29.2*	4.5	12.2
COc1ccc(/C=N/NC(N)=S)cc1	-4.5	-0.6	nt	9.5	-2.3	0.4	nt
CSc1nnc(NC(=O)c2nc(S(=O)(=O)Cc3ccccc3)ncc2Cl)s1	-35.3	nt	nt	19.9	33.8*	nt	9.1
SMILES	aSyn 5UTR inh	BaF3 parental	APP 5UTR inh	KLF5 inh	IEC-6 tox	Ba/F3 V617F tox	IEC-6 cytotox cf
CC1(C)Cc2c(sc3ncnc(NNC(=S)NCc4ccccc4)c23)CO1	86.8*	79.8*	56.4*	60.6	76.2*	72.8*	16.0
C1=Nc2c(Nc3ccccc3)ncnc2Oc2ccccc21	-12.0	6.1	-6.2	-38.7	52.7*	-4.3	33.0*
Cn1cnc(Sc2ncnc3nc[nH]c23)c1[N+](=O)[O-]	31.1	36.4*	nt	-16.8	39.2*	58.6*	35.6*
COc1ccc(C/C(C)=N\NC(=O)c2cn(C)c3ccccc23)cc1OC	14.2	10.0	nt	41.3	30.8*	17.5	-8.9
CCc1ccc(N(CC(=O)NC(C)(C)C)C(=O)CCC(=O)Nc2ccccn2)cc1	-6.7	nt	nt	-32.0	-2.4	nt	nt
O=C(Cc1ccccc1)Nc1scc(-c2ccccc2)c1C(=O)N1CCOCC1	18.5	8.5	3.7	18.3	-3.2	4.2	nt
C#CC[N+]1(CC#Cc2ccccc2)CCOCC1	-32.5	12.2	7.9	-13.8	-1.7	2.7	nt
COc1ccc(CNC(=O)Cn2c(=O)n(CCC(=O)N3CCCCC3)c(=O)c3sccc32)cc1	-0.4	nt	nt	-23.9	-6.0	nt	nt
Cc1ccc(-c2ccc(=O)n(Cc3c(F)cccc3Cl)n2)cc1	-2.3	nt	nt	-18.1	-1.3	nt	nt
O=c1c(Cl)c(Cl)cnn1Cc1ccc(F)cc1	-57.3	-3.4	50.7*	-22.8	26.9*	6.7	11.2
CC1(C)CC(N2CCCC2)=CC(=[N+]2CCCCC2)C1	-56.3	66.8*	17.1	-11.7	22.9*	82.2*	32.8*
O=C(Nc1cccc(-c2ccc(N3CCCCC3)nn2)c1)c1ccc(Br)o1	-25.9	nt	nt	nt	nt	nt	nt
CCNc1oc(/C=C/c2ccc(OCC)cc2)nc1C#N	-188.1	nt	nt	-16.8	52.2*	nt	35.6*
Cc1nc(-c2cc(-c3nc(-c4cc(C(F)(F)F)cc(C(F)(F)F)c4)no3)no2)cs1	9.4	-1.4	nt	-20.4	-0.9	-5.2	nt
Cn1c2ccccc2c(=O)c2ccc(C#CC3(O)CCCCC3)cc21	37.2	nt	nt	-11.4	-1.0	nt	nt
Cc1ccc(C(=O)Sc2cccccc2=O)cc1	-108.9	nt	nt	30.9	99.1*	nt	101.3*
O=C(O)c1ccc(N/N=C/c2cccc(C(F)(F)F)c2)cc1	-99.1	nt	nt	-137.6	31.6*	nt	36.5*
CN(C)S(=O)(=O)Oc1ccc(C(=O)Nc2ccc([N+](=O)[O-])cc2)cc1	-5.4	1.5	-44.0	-8.6	11.0	1.4	nt
O=C(CSc1cccc[n+]1[O-])c1ccccc1Br	-10.7	7.0	-8.3	3.8	84.8*	6.6	7.0
O=C(NCC(c1cccs1)N1CCOCC1)c1ccc(Cl)s1 (centres undefined)	7.1	68.6*	60.7*	38.0	72.0*	74.1*	49.1*
Cc1cccc(Nc2nc(-c3ccncc3)cs2)c1	-61.1	21.2	-50.5	-41.9	64.6*	-3.4	74.6*
CC(NC(=O)/C(C#N)=C/c1ccc([N+](=O)[O-])o1)c1ccccc1 (centres undefined)	-54.3	nt	nt	3.4	47.6*	nt	15.6
CCOc1ccc(C(C)=O)cc1N1C(=O)C2C3C=CC(O3)C2C1=O (centres undefined)	0.3	28.3*	17.9	-20.8	21.9*	10.9	0.6
COc1cc(NC(=O)c2ccc([N+](=O)[O-])o2)ccc1NC(=O)c1ccco1	10.6	nt	nt	-14.8	100.1*	nt	20.1
CCOC(=O)c1c(CSC(=N)N)n(C)c2cc(Br)c(OC(C)=O)cc12	0.9	-4.1	nt	-13.7	24.4*	-0.7	11.7
Cc1ccc(C(=O)NCC#N)cc1	1.2	8.4	-1.8	-20.6	-9.9	-1.0	nt
Cc1cc(C)c(NC(=S)N2CCC(N(C)CC3CCCO3)CC2)c(C)c1 (centres undefined)	-46.5	1.8	16.0	-2.8	26.9*	-7.0	-6.6
